# The full list was thinned out, with the strongest signals kept by preference.
# Key:
# Assay in all cases: glycan array binding signal (z-score within array); higher = stronger binding
# Details in all cases: glycan notation: IUPAC condensed, linker removed
# [1] = target: Fuc(a1-2)Gal(b1-3)GalNAc(b1-3)Gal
# Summary of the method: (§1)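 Glycan array data were curated from 3228 arrays in the Consortium for Functional Glycomics database and kept only where the protein sequence was available. Glycan names were converted to IUPAC-condensed notation, and columns mapping to the same glycan were averaged. The binding signal is a within-array Z-score, averaged across arrays of the same protein sequence at different concentrations or buffers and across linkers. Negative Z-scores can be read as non-binding.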
# [2] = target: Fuc(a1-2)Gal(b1-3)[Fuc(a1-4)]GlcNAc
# Summary of the method: as §1
# [3] = target: Fuc(a1-2)Gal6S(b1-3)GlcNAc6S
# Summary of the method: as §1
# [4] = target: Fuc(a1-2)Gal6S(b1-4)Glc6S
# Summary of the method: as §1
# [5] = target: Fuc(a1-2)[Gal(a1-3)]Gal(b1-3)GlcNAc(b1-2)Man(a1-3)[Fuc(a1-2)[Gal(a1-3)]Gal(b1-3)GlcNAc(b1-2)Man(a1-6)]Man(b1-4)GlcNAc(b1-4)[Fuc(a1-6)]GlcNAc
# Summary of the method: as §1
# [6] = target: Fuc(a1-2)[Gal(a1-3)]Gal(b1-4)GlcNAc(b1-6)GalNAc
# Summary of the method: as §1
# [7] = target: Fuc(a1-2)[GalNAc(a1-3)]Gal(b1-4)GlcNAc(b1-6)GalNAc
# Summary of the method: as §1
# [8] = target: Fuc(a1-2)[GalNAc(b1-3)]Gal
# Summary of the method: as §1
# [9] = target: Fuc(a1-3)[Gal3S(b1-4)]GlcNAc
# Summary of the method: as §1
# [10] = target: Fuc(a1-3)[Gal3S(b1-4)]GlcNAc6S
# Summary of the method: as §1
# [11] = target: Fuc(a1-3)[GalNAc(b1-4)]GlcNAc
# Summary of the method: as §1
# [12] = target: Gal(a1-3)Fuc(a1-2)Gal(b1-4)GlcNAc(b1-3)[Gal(a1-3)Fuc(a1-2)Gal(b1-4)GlcNAc(b1-6)]GalNAc
# Summary of the method: as §1
# [13] = target: Gal(a1-3)Gal(b1-4)GlcNAc(b1-3)GalNAc
# Summary of the method: as §1
# [14] = target: Gal(a1-4)Gal(b1-4)GlcNAc(b1-3)Gal(b1-4)Glc
# Summary of the method: as §1
# [15] = target: Gal(b1-3)GlcNAc(b1-3)GalNAc
# Summary of the method: as §1
# [16] = target: Gal(b1-3)[Fuc(a1-4)]GlcNAc(b1-2)Man(a1-3)[Gal(b1-3)[Fuc(a1-4)]GlcNAc(b1-2)Man(a1-6)]Man(b1-4)GlcNAc(b1-4)[Fuc(a1-6)]GlcNAc
# Summary of the method: as §1
# [17] = target: Gal(b1-4)GlcNAc(b1-3)Gal(b1-4)GlcNAc(b1-3)Gal(b1-4)GlcNAc(b1-2)Man(a1-3)[Gal(b1-4)GlcNAc(b1-3)Gal(b1-4)GlcNAc(b1-3)Gal(b1-4)GlcNAc(b1-2)Man(a1-6)]Man(b1-4)GlcNAc(b1-4)[Fuc(a1-6)]GlcNAc
# Summary of the method: as §1
# [18] = target: Gal(b1-4)GlcNAc(b1-3)Gal(b1-4)GlcNAc(b1-6)[Gal(b1-3)]GalNAc
# Summary of the method: as §1
# Gal3S(b1-4)Glc6S = target: Gal3S(b1-4)Glc6S
# Summary of the method: as §1
# Gal3S(b1-4)GlcNAc6S = target: Gal3S(b1-4)GlcNAc6S
# Summary of the method: as §1
# Gal3S4S(b1-4)GlcNAc = target: Gal3S4S(b1-4)GlcNAc
# Summary of the method: as §1
# Gal3S6S(b1-4)GlcNAc = target: Gal3S6S(b1-4)GlcNAc
# Summary of the method: as §1
# Gal3S6S(b1-4)GlcNAc6S = target: Gal3S6S(b1-4)GlcNAc6S
# Summary of the method: as §1
# Gal4S6S(b1-4)GlcNAc = target: Gal4S6S(b1-4)GlcNAc
# Summary of the method: as §1
# Gal6S(b1-3)GlcNAc6S = target: Gal6S(b1-3)GlcNAc6S
# Summary of the method: as §1
# Gal6S(b1-4)GlcNAc6S = target: Gal6S(b1-4)GlcNAc6S
# Summary of the method: as §1
# [19] = target: GalNAc(a1-3)GalNAc(b1-3)Gal(a1-4)Gal(b1-4)Glc
# Summary of the method: as §1
# [20] = target: GalNAc(b1-3)Gal(a1-6)Gal(b1-4)Glc
# Summary of the method: as §1
# GalNAc(b1-4)GlcNAc = target: GalNAc(b1-4)GlcNAc
# Summary of the method: as §1
# [21] = target: Glc(a1-4)Glc(a1-4)Glc(a1-4)Glc
# Summary of the method: as §1
# [22] = target: GlcNAc(a1-6)Gal(b1-4)GlcNAc
# Summary of the method: as §1
# [23] = target: GlcNAc(b1-2)Gal(b1-3)GalNAc
# Summary of the method: as §1
# [24] = target: GlcNAc(b1-2)Man(a1-3)[GlcNAc(b1-4)][GlcNAc(b1-2)Man(a1-6)]Man(b1-4)GlcNAc(b1-4)[Fuc(a1-6)]GlcNAc
# Summary of the method: as §1
# [25] = target: GlcNAc(b1-3)Gal(b1-4)GlcNAc(b1-6)[GlcNAc(b1-3)Gal(b1-3)]GalNAc
# Summary of the method: as §1
# [26] = target: GlcNAc(b1-4)Gal(b1-4)GlcNAc
# Summary of the method: as §1
# [27] = target: GlcNAc(b1-4)GlcNAc(b1-4)GlcNAc(b1-4)GlcNAc(b1-4)GlcNAc
# Summary of the method: as §1
# [28] = target: GlcNAc6S(b1-3)Gal(b1-4)GlcNAc
# Summary of the method: as §1
# Kdn(a2-3)Gal(b1-4)Glc = target: Kdn(a2-3)Gal(b1-4)Glc
# Summary of the method: as §1
# [29] = target: Neu5Ac(a2-3)Gal(b1-4)GlcNAc(b1-2)Man(a1-3)[GlcNAc(b1-2)Man(b1-4)GlcNAc(b1-2)Man(a1-6)]Man(b1-4)GlcNAc(b1-4)GlcNAc
# Summary of the method: as §1
# [30] = target: Neu5Ac(a2-3)Gal(b1-4)GlcNAc(b1-3)Gal(b1-4)GlcNAc(b1-3)GalNAc
# Summary of the method: as §1
# [31] = target: Neu5Ac(a2-3)Gal(b1-4)GlcNAc(b1-6)GalNAc
# Summary of the method: as §1
# [32] = target: Neu5Ac(a2-3)Gal(b1-4)[Fuc(a1-3)]GlcNAc(b1-3)Gal
# Summary of the method: as §1
# [33] = target: Neu5Ac(a2-3)[Neu5Ac(a2-6)]GalNAc
# Summary of the method: as §1
# Neu5Ac(a2-6)Gal = target: Neu5Ac(a2-6)Gal
# Summary of the method: as §1
# [34] = target: Neu5Ac(a2-6)Gal(b1-4)GlcNAc(b1-2)Man(a1-6)[GlcNAc(b1-2)Man(a1-3)]Man(b1-4)GlcNAc(b1-4)GlcNAc
# Summary of the method: as §1
# [35] = target: Neu5Ac(a2-6)Gal(b1-4)GlcNAc(b1-2)Man(a1-6)[Man(a1-3)]Man(b1-4)GlcNAc(b1-4)GlcNAc
# Summary of the method: as §1
# [36] = target: Neu5Ac(a2-6)Gal(b1-4)GlcNAc(b1-3)Gal(b1-4)GlcNAc(b1-3)[Neu5Ac(a2-6)Gal(b1-4)GlcNAc(b1-3)Gal(b1-4)GlcNAc(b1-6)]GalNAc
# Summary of the method: as §1
# [37] = target: Neu5Ac(a2-6)Gal(b1-4)GlcNAc(b1-6)[Gal(b1-3)GlcNAc(b1-3)]Gal(b1-4)Glc
# Summary of the method: as §1
# [38] = target: Neu5Ac(a2-6)Gal(b1-4)GlcNAc(b1-6)[Gal(b1-3)]GalNAc
# Summary of the method: as §1
# [39] = target: Neu5Ac(a2-6)GlcNAc(b1-4)GlcNAc
# Summary of the method: as §1
# [40] = target: Neu5Ac(a2-8)Neu5Ac(a2-3)Gal(b1-4)Glc
# Summary of the method: as §1
# [41] = target: Neu5Gc(a2-3)Gal(b1-3)GlcNAc
# Summary of the method: as §1
binder,measurement,setting,value
KILRGVCKKIMRTFLRRISKDILTGKK [NK2 (Sus scrofa)],glycan array binding signal (z-score),[1],0.02
same,glycan array binding signal (z-score),[2],-0.178
same,glycan array binding signal (z-score),[3],2.03
same,glycan array binding signal (z-score),[4],2.24
same,glycan array binding signal (z-score),[5],0.527
same,glycan array binding signal (z-score),[6],0.282
same,glycan array binding signal (z-score),[7],-1.05
same,glycan array binding signal (z-score),[8],-0.991
same,glycan array binding signal (z-score),[9],0.36
same,glycan array binding signal (z-score),[10],1.58
same,glycan array binding signal (z-score),[11],0.101
same,glycan array binding signal (z-score),[12],-0.533
same,glycan array binding signal (z-score),[13],0.826
same,glycan array binding signal (z-score),[14],0.785
same,glycan array binding signal (z-score),[15],-0.33
same,glycan array binding signal (z-score),[16],-0.004
same,glycan array binding signal (z-score),[17],0.462
same,glycan array binding signal (z-score),[18],2.04
same,glycan array binding signal (z-score),Gal3S(b1-4)Glc6S,1.67
same,glycan array binding signal (z-score),Gal3S(b1-4)GlcNAc6S,4.29
same,glycan array binding signal (z-score),Gal3S4S(b1-4)GlcNAc,2.81
same,glycan array binding signal (z-score),Gal3S6S(b1-4)GlcNAc,2.92
same,glycan array binding signal (z-score),Gal3S6S(b1-4)GlcNAc6S,3.98
same,glycan array binding signal (z-score),Gal4S6S(b1-4)GlcNAc,2.26
same,glycan array binding signal (z-score),Gal6S(b1-3)GlcNAc6S,3.16
same,glycan array binding signal (z-score),Gal6S(b1-4)GlcNAc6S,2.85
same,glycan array binding signal (z-score),[19],-0.58
same,glycan array binding signal (z-score),[20],-0.616
same,glycan array binding signal (z-score),GalNAc(b1-4)GlcNAc,-0.865
same,glycan array binding signal (z-score),[21],0.05
same,glycan array binding signal (z-score),[22],-1.07
same,glycan array binding signal (z-score),[23],-0.471
same,glycan array binding signal (z-score),[24],-1.11
same,glycan array binding signal (z-score),[25],0.144
same,glycan array binding signal (z-score),[26],0.592
same,glycan array binding signal (z-score),[27],0.06
same,glycan array binding signal (z-score),[28],-0.015
same,glycan array binding signal (z-score),Kdn(a2-3)Gal(b1-4)Glc,0.105
same,glycan array binding signal (z-score),[29],-0.411
same,glycan array binding signal (z-score),[30],2.37
same,glycan array binding signal (z-score),[31],1.14
same,glycan array binding signal (z-score),[32],-0.39
same,glycan array binding signal (z-score),[33],0.24
same,glycan array binding signal (z-score),Neu5Ac(a2-6)Gal,-0.071
same,glycan array binding signal (z-score),[34],0.794
same,glycan array binding signal (z-score),[35],-0.656
same,glycan array binding signal (z-score),[36],0.794
same,glycan array binding signal (z-score),[37],-0.41
same,glycan array binding signal (z-score),[38],-1.1
same,glycan array binding signal (z-score),[39],-0.816
same,glycan array binding signal (z-score),[40],-0.889
same,glycan array binding signal (z-score),[41],-0.108

# Source: the supplement of paper PMC8728848
